Compound activity as filed in PubChem.
D3 ag – agonists of human D3 dopamine receptor | P35462 | D3R DiscoveRx beta-arrestin cells, luminescence, 90 min | max activation, % | 410,000 tested, 0.58% active | AID 652048; in the data active = max activation above about 30%; also: 0% is about no effect
Target sequence (P35462 whole entry, looked up): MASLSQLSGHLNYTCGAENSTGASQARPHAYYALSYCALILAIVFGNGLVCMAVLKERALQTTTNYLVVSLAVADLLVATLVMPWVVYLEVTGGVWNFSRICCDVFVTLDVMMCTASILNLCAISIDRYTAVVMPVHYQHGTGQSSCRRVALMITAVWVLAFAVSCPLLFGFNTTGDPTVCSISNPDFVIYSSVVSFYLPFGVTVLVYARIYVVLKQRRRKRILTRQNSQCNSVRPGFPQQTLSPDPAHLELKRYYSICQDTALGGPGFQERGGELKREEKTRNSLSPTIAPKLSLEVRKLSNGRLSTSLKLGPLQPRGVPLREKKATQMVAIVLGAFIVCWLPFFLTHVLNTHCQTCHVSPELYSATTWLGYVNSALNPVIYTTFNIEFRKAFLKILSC
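Agonist-mode cell screen: cells plated at 1500/well and incubated overnight at 37 °C, then exposed to library compounds for 90 min at 37 °C. Detection reagent was added for 30–60 min at room temperature, and luminescence was read.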
D3 antag – blocks the human D3 dopamine receptor. P35462. max response, negative = inhibition, %. 360,000 tested, 2.5% active. D3R cells, DiscoveRx beta-arrestin luminescence, antagonist mode; stronger effect = lower value. AID 652054; in the data active = max response below about -50%; inconclusive = no clear call, values can overlap the other calls; also: % is scaled to controls: 0 for no effect and ±100 for the full control effect
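Cells plated overnight at 1500 cells/well, then exposed to library compounds with dopamine controls for 90 minutes at 37 degrees C. DiscoveRx reagent added for 30–60 minutes at room temperature; luminescence read, quantitative HTS format.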
D1 agonist – human D1 receptor agonism; P21728; 360,000 tested, 1% active; HEK293 T-REx D1 cells, calcium flux, agonist mode; AID 504660; activation, % at 2 µM; in the data active = activation above about 30%; also: 0% is about no effect
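Agonism was scored from calcium flux recorded over 180 s (1 read/s) after pintool compound addition, following a 10-cycle baseline. Cells were inducible force-coupled HEK293 TREx D1, plated overnight at 30 C and loaded with no-wash calcium dye.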
D1 PAM – enhances dopamine response at the human D1 receptor. P21728. HEK293 TREx D1 cells, calcium flux, dopamine EC20 potentiation. potentiation, % at 10 µM. 360,000 tested, 0.036% active; in the data active = potentiation above about 30%; also: 0% is about no effect
D1 antagonist – human D1 dopamine receptor antagonism. P21728. HEK293 TREx D1 cells, calcium flux, dopamine EC80; stronger effect = lower value. activity change, negative = inhibition, % at 10 µM. 360,000 tested, 3.2% active. AID 504652; in the data active = activity change below about -30%; also: % is scaled to controls: 0 for no effect and ±100 for the full control effect
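Tetracycline-induced HEK293 T-REx cells with force-coupled D1 receptor were loaded with a no-wash calcium dye. Compound was added after a 10 s baseline and read kinetically for 180 s; EC80 dopamine was then added and calcium flux followed another 180 s.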
An asterisk follows results filed as active; ? = inconclusive; . = not tested or not shown. The list is not random: actives were taken first. Their share in the collection is about 6%.

SMILES	D3 ag	D3 antag	D1 agonist	D1 PAM	D1 antagonist
CC(Oc1ccc(Br)cc1)C(=O)NC1CCN(Cc2ccccc2)CC1 (stereo not given)	-31.8	-74.6*	12.0	-9.9	-6.6
CN(CC(=O)Nc1ccc([N+](=O)[O-])cc1Br)Cc1c(F)cccc1Cl	-14.3	-22.7	11.7	0.9	-32.5*
NC(=O)c1ccsc1NC(=O)COC(=O)Cc1ccsc1	3.6	8.8	9.9	-8.0	-38.6*
Cc1c(NC(=O)C23CC4CC(CC(C)(C4)C2)C3)c(=O)n(-c2ccccc2)n1C	4.2	1.2	2.9	-9.2	13.6
Cc1ccc2c(c1)-c1c(ssc1=S)C(C)(C)N2C(=O)c1ccco1	-26.0	-61.8*	-1.7	-3.4	7.6
CS(=O)(=O)c1ccc(C(=O)NC2CCOC2=O)cc1 (stereo not given)	32.0*	15.9	9.9	10.6	-0.4
O=C(CN1CCN(Cc2ccc(F)cc2)CC1)Nc1nc2ccccc2s1	-1.3	1.8	12.0	-3.2	-30.3*
CCn1cc(C(=O)NCCCN2CCC(C)CC2)c(=O)c2cc(S(=O)(=O)N(C)C3CCCCC3)ccc21	-5.2	-3.0	1.3	2.3	2.8
Cc1ccc(NC(=O)N(Cc2ccco2)Cc2cc3cc(C)cc(C)c3nc2Cl)cc1	.	.	5.3	-5.3	-3.7
O=C(CSc1ccsc1[N+](=O)[O-])N1CCN(c2ccccc2)CC1	-11.4	-28.1	0.1	-9.6	-31.1*
Cc1cc(C)c(OCCN2CCCC2)c(Cl)c1	-2.8	-11.2	4.7	4.2	-59.5*
CN(Cc1nccs1)C(=O)c1cc(COc2cccc3cnccc23)on1	3.6	2.6	15.8	-0.5	-31.7*
CCCCn1c(=O)[nH]c2nc3cc(N)ccc3nc2c1=O	12.0	-12.3	207.4*	-4.7	12.7
CCOC(=O)c1c(S(=O)(=O)N2CCCC(C(=O)Nc3cccc(C)n3)C2)c(C)n(C)c1C (stereo not given)	-1.1	1.0	2.3	-1.8	13.1
COc1ccccc1NC(=O)NCCN1CCN(C(=O)Nc2ccccc2OC)CC1	1.1	-1.6	0.5	-0.5	0.7
Cc1cccc(N2CCN(S(=O)(=O)c3cc(Cl)ccc3Cl)CC2)c1C	65.1*	.	1.5	-1.8	-4.0
CCOC(=O)Cc1c(C)nc2cc(-c3ccc(C(C)(C)C)cc3)[nH]n2c1=O	11.0	15.3	0.5	-3.1	-2.7
CCOc1ccc(-c2csc(NC(=O)C3CCCO3)n2)cc1 (stereo not given)	0.5	30.3	2.3	-1.7	-54.5*
N#CCCN(C(=O)COC(=O)c1ccc(CNS(=O)(=O)c2ccc(F)c(Cl)c2)cc1)c1ccc(F)cc1	2.6	1.4	7.2	1.4	-32.8*
COc1ccc(OCCNC(=O)Nc2cc(F)c(F)cc2Cl)cc1	-4.0	-12.5	4.2	-6.9	-18.2
CC(=O)Nc1ccc(S(=O)(=O)N2CCc3ccccc3C2)cc1	0.0	7.9	0.5	-8.0	-33.8*
CCOc1ccc(NC(=O)Cn2c(=O)n(-c3ccc(C)cc3)c(=O)c3cc(OC)c(OC)cc32)cc1	-9.7	.	0.5	-1.1	3.6
CCN1CCC(N(Cc2cccc(OC)c2)C(=O)Nc2cccc(C(F)(F)F)c2)CC1	5.5	.	27.0	-0.9	-4.1
N/C(Cc1cccc2ccccc12)=N\OC(=O)c1cccs1	-3.4	-75.6*	2.5	-4.1	-2.3
COCCn1c(C)c(C)c(S(=O)(=O)c2ccccc2)c1N	2.5	1.1	5.4	-7.5	-3.5
SMILES	D3 ag	D3 antag	D1 agonist	D1 PAM	D1 antagonist
COc1ccc(C(=O)N/C(=C\c2ccco2)C(=O)NCCCn2ccnc2)cc1	-17.0	-54.6*	1.8	-8.1	-7.2
Cc1ccccc1N(CC(=O)N1CCCCCC1)S(C)(=O)=O	-1.0	-10.2	3.8	1.4	-1.2
CC(C)c1ccc(N(CC(=O)NC(C)(C)C)C(=O)CCC(=O)Nc2nccs2)cc1	0.1	4.9	-0.2	-7.3	13.1
COc1cc(/C=N/O)cc(Cl)c1OC	2.8	5.0	88.7*	-0.5	38.4
CCOc1ccc(CCNC(=O)COC(=O)c2ccc(OC(C)C)cc2)cc1OCC	0.6	-53.1*	7.2	-8.1	-16.5
Nc1ccc(S(=O)(=O)Nc2nccc(/C=C/c3ccc(Cl)cc3Cl)n2)cc1	-14.5	-13.8	2.9	0.9	-0.7
CC(C)[C@H](NC(=O)c1ccccc1)C(=O)OCC(=O)NCC1CCCO1 (stereo not given in full)	2.6	21.7	.	.	.
C=CCc1ccccc1OCC(O)CNC (stereo not given)	2.8	-64.5*	6.6	-6.3	-19.0
Cc1ccc(Cl)cc1N1CCN(S(=O)(=O)c2cn(C)c(C)n2)CC1	-7.1	.	0.5	0.8	6.7
Cc1cccc(CSc2ccc(S(=O)(=O)N3CCCC3)cn2)c1	0.7	-4.2	9.2	-2.2	-10.1
Cc1ccc(Cn2c(CCNc3nc(-c4ccc(C)cc4)cs3)nc3cc(C(=O)NCCCO)ccc32)cc1	31.5*	6.2	.	.	.
CCO[C@@H]1OC(C(=O)O)=C[C@H](C2CCCCC2)[C@H]1CCCO	34.7*	16.2	-4.1	-0.7	5.0
O=C(CCC(=O)c1cccs1)OCc1nnc(-c2ccccc2)o1	0.3	-2.2	2.2	-7.8	-39.0*
CCOC(=O)c1c(S(=O)(=O)NCCCc2ccco2)c(C)n(C)c1C	4.6	-6.1	2.6	-18.3	-11.6
CCc1ccc(NC(=O)CSc2ccc(-c3sc(-c4ccccc4)nc3C)nn2)cc1	8.5	.	0.9	0.9	8.7
CCS(=O)(=O)c1ccc(OC)c(N=Nc2ccc(O)c3ncccc23)c1	3.3	4.7	-1.2	-7.1	9.7
COCCNCc1ccccc1	-2.4	12.7	5.9	-4.2	-10.4
COCCNC(=O)C1CCN(C(=O)c2cc3sccc3n2Cc2ccc(F)cc2)CC1	6.2	30.6	7.6	-10.0	-49.0*
Cc1cccc(C)c1NC(=O)C(c1ccnc2ccccc12)n1c(=O)c(-c2ccco2)nc2ccccc21 (stereo not given)	0.1	-6.3	.	.	.
Oc1ccccc1-c1nc(N2CCN(Cc3ccccc3)CC2)c2ccccc2n1	2.3	-1.5	2.1	0.3	5.0
CSCCCNC(=S)N1CCN(c2ccc(C(C)=O)cc2)CC1	0.6	2.7	2.8	-5.5	-32.6*
Cc1ccccc1NC(=O)NCCCN1CCN(c2ccccc2F)CC1	.	.	8.6	-5.0	-82.0*
CC1CCN(CC(O)COCCC23CC4CC(CC(C4)C2)C3)CC1 (stereo not given)	-21.4	-57.4*	18.2	1.0	-3.7
